Results filed as inconclusive are left out. Calls of active or inactive are those of the source. Unless noted, the call rests on the fitted dose curve; in most records, active means well fitted curve in the direction sought with a large enough effect in the repeat runs; inconclusive means weak or mixed curves; inactive means no such curve, though single readings can be large; an effect the other way counts as inactive or inconclusive.

A short description of test [1]: qHTS assay to identify small molecule antagonists of the sonic hedgehog signaling (Shh) pathway (AID 1259369; calls by dose curve; further: nearly all actives have a fitted effect of over 45% in size). Put shortly: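 3T3Gli1-Luc, conditioned-medium-stimulated, 24hr cpd, 37C/5% CO2; Gli1-driven firefly Luc luminescence after 30min RT with luciferase reagent. Cells plated 4hr before cpd.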
On the technique in general: Quantitative high-throughput screening tests each substance at several concentrations.

Test [2] addresses Estrogen receptor beta (Homo sapiens) (UniProt Q92731). The test can be described thus: qHTS assay to identify small molecule agonists of the estrogen receptor beta (ER-beta) signaling pathway (AID 1259377; active means well fitted activation curve with a large enough effect in the signal ratio in the repeat runs, not every such curve was filed as active; the % refers to the signal ratio). The method in brief:
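ER-beta-UAS-bla HEK293T (GripTite) cells carrying a UAS-driven beta-lactamase reporter, in medium with 2% charcoal-stripped FBS, were exposed to compounds for 16 hr at 37C; LiveBLAzer B/G FRET substrate was then added and fluorescence read after 2 hours at room temperature.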

For test [3] the target is unchanged. The test is described as follows: qHTS assay to identify small molecule antagonists of the estrogen receptor beta (ER-beta) signaling pathway (AID 1259378; active means well fitted inhibition curve with a large enough effect in the signal ratio in the repeat runs, not every such curve was filed as active; the % refers to the signal ratio). The method in brief:
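Antagonist mode: compounds added to beta-lactamase reporter HEK293T ER-beta-UAS cells stimulated with E2 (1nM final), 16 hr at 37C. LiveBLAzer B/G FRET substrate, 2 hours room temperature, fluorescence read-out.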

The nature of test [4]: qHTS assay to identify small molecule agonists of the androgen receptor (AR) signaling pathway in the presence of an antagonist - cell viability counter screen (AID 1259379).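 Further: MDA-kb2 human breast cancer cells carrying an MMTV luciferase reporter; series mostly up to about 92 µM; nearly all actives have a fitted effect of over 25% in size.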 Put shortly: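 Cells: MDA-kb2 (MMTV-luc, AR and GR elements), 3,000/well, 5 hr settle. Added: nilutamide 3.0uM final, then compounds (15 conc.). Incubation: 16 hr, 37C, no CO2. Read-out: CellTiter-Fluor, 1 hr, fluorescence.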

Test [5] can be described thus: qHTS assay to identify small molecule agonists of the estrogen receptor beta (ER-beta) signaling pathway - cell viability counter screen (AID 1259380). Further: nearly all actives have a fitted effect of over 30% in size. The method in brief:
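HEK293T ER-beta-UAS-bla; 2% CS-FBS; 6 hr pre-plate, 16 hr cpd at 37C/5% CO2; LiveBLAzer read first, then CellTiter-Glo 30 min RT, luminescence.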

In test [6] the target is Androgen receptor (Homo sapiens) (UniProt P10275). The test can be described thus: qHTS assay to identify small molecule agonists of the androgen receptor (AR) signaling pathway in the presence of an antagonist (AID 1259381; calls by dose curve; further: nearly all actives have a fitted effect of over 15% in size). Put shortly:
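MDA-kb2 cells, 3,000/well, rested 5hr at 37C/0% CO2 → nilutamide 3.0uM final or buffer → compounds, 15 conc. → 16hr at 37C → ONE-Glo, 30min RT → luminescence.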

Test [7] in a line: qHTS assay to identify small molecule antagonists of the estrogen receptor beta (ER-beta) signaling pathway - cell viability counter screen (AID 1259382). Further: series mostly up to about 92 µM; nearly all actives have a fitted effect of over 55% in size. Put shortly: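 Cells: ER-beta-UAS-bla HEK293T, 2,000/well, 2% CS-FBS, 6 hr settle. Cpd + E2 (1nM final), 16 hr, 37C/5% CO2. Bla FRET substrate 2 hr RT, then CellTiter-Glo 30 min RT, luminescence.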
Test [8] is described as follows: qHTS assay to identify small molecule agonists or antagonists of the thyroid stimulating hormone receptor (TSHR) signaling pathway - wild type cell line counter screen (AID 1259384; calls by dose curve). Put shortly:
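Counter screen in untransfected Hek293: compounds (15-point titration, triplicate) plus phosphodiesterase inhibitor Ro20-1724 added after 18 h plating; 30 min RT. Intracellular cAMP via competitive d2/cryptate immunoassay, 1 h incubation.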

In test [9] the target is Thyrotropin receptor (Homo sapiens) (UniProt P16473). The test is described as follows: qHTS assay to identify small molecule antagonists of the thyroid stimulating hormone receptor (TSHR) signaling pathway (AID 1259385; calls by dose curve; further: nearly all actives have a fitted effect of over 20% in size). Put shortly: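 Antagonist mode: compound-treated TSHR-expressing HEK293 cells were stimulated with 1.5 ng/mL TSH (final) in presence of Ro20-1724 for 30 min at RT. HTRF cAMP detection after 1 h; each compound tested at 15 concentrations, triplicate.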

A short description of test [10]: qHTS assay to identify small molecule agonists of the estrogen receptor alpha (ER-alpha) signaling pathway in the presence of an antagonist - cell viability counter screen (AID 1259386).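 Further: series mostly up to about 92 µM; cells exposed to compounds for 22 h at 37 °C before the viability read; nearly all actives have a fitted effect of over 30% in size.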 Put shortly: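 VM7Luc4E2, stripped-serum pre-culture 5 d; 24hr plating; +ICI-182,780 10.0nM final; cpds 15 conc, 22hr, 37C/5% CO2; CellTiter-Fluor added at 21hr, fluorescence 1hr later.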

The target in test [11] is Progesterone receptor (Homo sapiens) (UniProt P06401). The test is described as follows: qHTS assay to identify small molecule agonists of the progesterone receptor (PR) signaling pathway (AID 1346784; calls by dose curve; further: nearly all actives have a fitted effect of over 30% in size). The method in brief:
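PR-UAS-bla HEK 293T cells carrying a UAS-driven beta-lactamase reporter were seeded in medium with 2% charcoal-stripped FBS, preincubated 6 hr at 37C, then exposed to compounds in DMSO for 16 hr; agonism was read by LiveBLAzer B/G FRET fluorescence.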

Test [12] shares this target. The test is described as follows: qHTS assay to identify small molecule antagonists of the progesterone receptor (PR) signaling pathway (AID 1346795; active means well fitted inhibition curve with a large enough effect in the signal ratio in the repeat runs, not every such curve was filed as active; the % refers to the signal ratio; further: potency means the concentration at half of the fitted maximal effect). Put shortly: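 PR-UAS-bla HEK293T cells carrying a UAS-driven beta-lactamase reporter were plated in medium with 2% charcoal-stripped FBS and rested 6 hr at 37C. Compounds were added with 1 nM R5020 (final) for 16 hr, then FRET substrate loaded 2 hr at room temperature.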

The nature of test [13]: qHTS assay to identify small molecule antagonists of the progesterone receptor (PR) signaling pathway - cell viability counter screen (AID 1346798). Further: nearly all actives have a fitted effect of over 50% in size. Further: potency means the concentration at half of the fitted maximal effect. Put shortly: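 PR-UAS-bla HEK293T cells in medium with 2% charcoal-stripped FBS were treated with compounds plus R5020 for 16 hr at 37C. Cell viability was then read by CellTiter-Glo luminescence after 30 min at room temperature in the same wells.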

Test [14] can be described thus: qHTS assay to identify small molecule agonists of the progesterone receptor (PR) signaling pathway - cell viability counter screen (AID 1346799; calls by dose curve; further: nearly all actives have a fitted effect of over 45% in size). Put shortly: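 PR-UAS-bla HEK293T cells, 3,000 per well in medium with 2% charcoal-stripped FBS, were preincubated 6 hr at 37C, then exposed to compounds for 16 hr; viability was read as CellTiter-Glo luminescence after 30 min at room temperature.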

Test [15] can be described thus: qHTS assay to identify small molecule antagonists of the TGF-beta/Smad signaling pathway - cell viability counter screen (AID 1346824). Further: nearly all actives have a fitted effect of over 50% in size. Put shortly:
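Cytotoxicity counter-screen run in the same wells as the beta-lactamase Smad reporter read: CellTiter-Glo luminescence after 30 min at room temperature. HEK 293T SBE-bla cells had 5 hr compound exposure at 37 C with TGF-beta1 (0.25 ng/mL stock).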

Test [16] can be described thus: qHTS assay to identify small molecule agonists of the TGF-beta/Smad signaling pathway - cell viability counter screen (AID 1346829). Further: top concentration of the series differs between compounds; nearly all actives have a fitted effect of over 45% in size. Put shortly:
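Tox21 qHTS format: SBE-bla HEK 293T cells treated with DMSO-dissolved compounds for 5 hr; CellTiter-Glo luminescence after 30 min at room temperature.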

The target in test [17] is Thyrotropin-releasing hormone receptor (Homo sapiens) (UniProt P34981). The test is described as follows: qHTS assay to identify small molecule antagonists of the thyrotropin-releasing hormone receptor (TRHR) signaling pathway (AID 1346877; active means well fitted inhibition curve with a large enough effect in the repeat runs, not every such curve was filed as active; further: series mostly up to about 51 µM). The method in brief:
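Intracellular calcium fluorescence, read kinetically every second over 3 min, reports TRH-evoked signalling in HEK293 cells carrying TRHR. Test compounds were added 5 min ahead of a 1 nM TRH challenge.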

The target is the same in test [18]. The test can be described thus: qHTS assay to identify small molecule agonists of the thyrotropin-releasing hormone receptor (TRHR) signaling pathway (AID 1346891; calls by dose curve; further: series mostly up to about 58 µM). The method in brief: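 TRHR-expressing HEK293 cells were plated 18 h at 37 °C/5% CO2, loaded with calcium dye 2 h at 37 °C, then given compound in DMSO; fluorescence was read kinetically for 3 min at 1 s intervals.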

For test [19], the target named is Estrogen receptor (Homo sapiens) (UniProt P03372). The test can be described thus: qHTS assay to identify small molecule agonists of the estrogen receptor alpha (ER-alpha) signaling pathway in the presence of an antagonist (AID 1259383; calls by dose curve; further: top concentration of the series differs between compounds; nearly all actives have a fitted effect of over 15% in size). Put shortly:
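VM7Luc4E2, endog. ER-alpha + 4×ERE-luc; charcoal-stripped FBS, phenol red-free, 5 d; 24hr plating; +10.0nM ICI-182,780 (final); cpds 15 conc, 22hr, 37C/5% CO2; ONE-Glo luminescence.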

The nature of test [20]: qHTS assay to identify small molecule agonists of the TGF-beta/Smad signaling pathway (AID 1346859; active means well fitted activation curve with a large enough effect in the signal ratio in the repeat runs, not every such curve was filed as active; the % refers to the signal ratio; further: series mostly up to about 77 µM). The method in brief:
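HEK 293T cells stably carrying a beta-lactamase reporter driven by the Smad binding element were seeded overnight, exposed to DMSO-dissolved compounds for 5 hr at 37 C, 5% CO2, then loaded with FRET substrate for 2 hr at room temperature.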

Sequence of Progesterone receptor (Homo sapiens) (P06401 whole entry, looked up): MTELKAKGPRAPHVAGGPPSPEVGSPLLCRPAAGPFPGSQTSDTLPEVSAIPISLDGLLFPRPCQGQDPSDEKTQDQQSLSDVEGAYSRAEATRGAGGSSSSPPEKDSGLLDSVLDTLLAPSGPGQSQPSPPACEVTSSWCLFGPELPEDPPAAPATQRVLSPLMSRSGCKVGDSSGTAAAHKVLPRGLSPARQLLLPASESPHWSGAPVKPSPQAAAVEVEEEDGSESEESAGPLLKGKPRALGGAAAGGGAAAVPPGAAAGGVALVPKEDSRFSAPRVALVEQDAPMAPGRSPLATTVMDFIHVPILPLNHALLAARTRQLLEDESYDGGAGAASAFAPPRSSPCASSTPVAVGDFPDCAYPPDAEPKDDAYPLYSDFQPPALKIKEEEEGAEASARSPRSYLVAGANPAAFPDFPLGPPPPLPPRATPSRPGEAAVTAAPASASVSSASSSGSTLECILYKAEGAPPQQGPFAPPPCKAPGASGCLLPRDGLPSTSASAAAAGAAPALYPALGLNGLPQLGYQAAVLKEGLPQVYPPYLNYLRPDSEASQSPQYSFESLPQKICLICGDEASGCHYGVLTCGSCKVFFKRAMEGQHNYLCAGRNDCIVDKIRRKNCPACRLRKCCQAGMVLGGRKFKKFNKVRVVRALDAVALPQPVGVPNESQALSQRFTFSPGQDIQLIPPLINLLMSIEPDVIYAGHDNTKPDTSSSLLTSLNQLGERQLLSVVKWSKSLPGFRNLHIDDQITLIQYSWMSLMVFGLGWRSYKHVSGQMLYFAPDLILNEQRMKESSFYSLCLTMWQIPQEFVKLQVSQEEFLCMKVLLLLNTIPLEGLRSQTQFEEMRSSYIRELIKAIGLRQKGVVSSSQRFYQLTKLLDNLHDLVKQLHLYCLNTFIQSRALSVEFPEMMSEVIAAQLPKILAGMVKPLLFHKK
Sequence of Thyrotropin-releasing hormone receptor (Homo sapiens) (P34981 whole entry, looked up): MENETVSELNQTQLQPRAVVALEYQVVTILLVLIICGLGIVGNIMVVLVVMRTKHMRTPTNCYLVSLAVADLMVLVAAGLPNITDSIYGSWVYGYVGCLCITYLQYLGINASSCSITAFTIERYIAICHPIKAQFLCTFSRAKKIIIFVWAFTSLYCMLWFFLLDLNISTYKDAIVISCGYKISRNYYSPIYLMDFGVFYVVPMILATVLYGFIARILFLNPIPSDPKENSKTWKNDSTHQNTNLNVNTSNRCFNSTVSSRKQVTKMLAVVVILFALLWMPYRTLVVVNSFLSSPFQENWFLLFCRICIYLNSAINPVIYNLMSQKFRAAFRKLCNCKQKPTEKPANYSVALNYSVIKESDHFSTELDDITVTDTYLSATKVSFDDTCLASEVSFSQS
Sequence of Estrogen receptor (Homo sapiens) (P03372 whole entry, looked up): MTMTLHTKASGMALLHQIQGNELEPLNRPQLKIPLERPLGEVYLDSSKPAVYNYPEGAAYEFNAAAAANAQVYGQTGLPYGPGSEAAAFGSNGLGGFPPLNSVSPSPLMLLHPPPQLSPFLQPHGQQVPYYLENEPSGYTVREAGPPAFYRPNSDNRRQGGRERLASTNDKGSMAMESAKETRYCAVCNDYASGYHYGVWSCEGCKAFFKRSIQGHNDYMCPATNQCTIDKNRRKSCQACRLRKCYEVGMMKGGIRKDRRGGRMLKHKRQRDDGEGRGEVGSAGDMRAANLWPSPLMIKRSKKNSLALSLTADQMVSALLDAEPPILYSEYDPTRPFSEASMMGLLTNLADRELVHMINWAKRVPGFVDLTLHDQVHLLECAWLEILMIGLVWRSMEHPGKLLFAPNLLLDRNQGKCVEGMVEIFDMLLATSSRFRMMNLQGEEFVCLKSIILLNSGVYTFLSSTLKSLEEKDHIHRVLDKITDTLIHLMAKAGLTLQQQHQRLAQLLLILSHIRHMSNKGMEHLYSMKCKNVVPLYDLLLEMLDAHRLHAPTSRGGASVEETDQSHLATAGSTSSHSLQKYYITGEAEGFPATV
Sequence of Thyrotropin receptor (Homo sapiens) (P16473 whole entry, looked up): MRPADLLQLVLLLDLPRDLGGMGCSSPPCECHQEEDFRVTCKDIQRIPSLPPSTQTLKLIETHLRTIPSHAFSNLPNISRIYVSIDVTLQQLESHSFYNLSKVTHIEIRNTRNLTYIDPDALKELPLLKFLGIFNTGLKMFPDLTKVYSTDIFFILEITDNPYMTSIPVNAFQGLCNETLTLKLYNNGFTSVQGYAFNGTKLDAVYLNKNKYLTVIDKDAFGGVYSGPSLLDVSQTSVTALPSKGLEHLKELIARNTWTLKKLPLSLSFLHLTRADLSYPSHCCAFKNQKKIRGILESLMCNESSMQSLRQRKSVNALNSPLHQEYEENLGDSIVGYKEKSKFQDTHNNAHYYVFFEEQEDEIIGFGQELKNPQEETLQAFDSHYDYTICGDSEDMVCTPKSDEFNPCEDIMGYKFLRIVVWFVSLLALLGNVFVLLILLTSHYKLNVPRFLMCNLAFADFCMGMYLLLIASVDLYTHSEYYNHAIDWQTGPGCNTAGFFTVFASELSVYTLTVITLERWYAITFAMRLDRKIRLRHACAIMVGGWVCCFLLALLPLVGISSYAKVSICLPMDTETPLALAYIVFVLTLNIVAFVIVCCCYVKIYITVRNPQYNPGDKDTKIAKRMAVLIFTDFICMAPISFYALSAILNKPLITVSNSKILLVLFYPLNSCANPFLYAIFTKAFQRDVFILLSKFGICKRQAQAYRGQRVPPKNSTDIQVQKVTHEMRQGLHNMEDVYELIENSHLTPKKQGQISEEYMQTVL
Sequence of Estrogen receptor beta (Homo sapiens) (Q92731 whole entry, looked up): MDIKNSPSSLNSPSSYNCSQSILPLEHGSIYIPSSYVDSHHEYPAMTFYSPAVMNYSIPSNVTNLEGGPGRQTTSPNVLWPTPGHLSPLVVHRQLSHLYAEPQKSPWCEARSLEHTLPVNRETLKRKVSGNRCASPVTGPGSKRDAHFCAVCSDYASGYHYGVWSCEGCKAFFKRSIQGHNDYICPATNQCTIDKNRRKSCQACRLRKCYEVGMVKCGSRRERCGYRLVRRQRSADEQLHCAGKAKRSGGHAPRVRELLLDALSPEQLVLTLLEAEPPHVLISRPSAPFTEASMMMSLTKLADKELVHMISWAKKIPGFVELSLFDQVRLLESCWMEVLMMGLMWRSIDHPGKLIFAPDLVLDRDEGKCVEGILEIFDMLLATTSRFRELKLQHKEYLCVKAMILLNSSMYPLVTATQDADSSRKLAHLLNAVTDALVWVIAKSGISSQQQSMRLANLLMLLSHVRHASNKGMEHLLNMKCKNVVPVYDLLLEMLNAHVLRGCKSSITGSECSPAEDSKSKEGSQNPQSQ
Sequence of Androgen receptor (Homo sapiens) (P10275 whole entry, looked up): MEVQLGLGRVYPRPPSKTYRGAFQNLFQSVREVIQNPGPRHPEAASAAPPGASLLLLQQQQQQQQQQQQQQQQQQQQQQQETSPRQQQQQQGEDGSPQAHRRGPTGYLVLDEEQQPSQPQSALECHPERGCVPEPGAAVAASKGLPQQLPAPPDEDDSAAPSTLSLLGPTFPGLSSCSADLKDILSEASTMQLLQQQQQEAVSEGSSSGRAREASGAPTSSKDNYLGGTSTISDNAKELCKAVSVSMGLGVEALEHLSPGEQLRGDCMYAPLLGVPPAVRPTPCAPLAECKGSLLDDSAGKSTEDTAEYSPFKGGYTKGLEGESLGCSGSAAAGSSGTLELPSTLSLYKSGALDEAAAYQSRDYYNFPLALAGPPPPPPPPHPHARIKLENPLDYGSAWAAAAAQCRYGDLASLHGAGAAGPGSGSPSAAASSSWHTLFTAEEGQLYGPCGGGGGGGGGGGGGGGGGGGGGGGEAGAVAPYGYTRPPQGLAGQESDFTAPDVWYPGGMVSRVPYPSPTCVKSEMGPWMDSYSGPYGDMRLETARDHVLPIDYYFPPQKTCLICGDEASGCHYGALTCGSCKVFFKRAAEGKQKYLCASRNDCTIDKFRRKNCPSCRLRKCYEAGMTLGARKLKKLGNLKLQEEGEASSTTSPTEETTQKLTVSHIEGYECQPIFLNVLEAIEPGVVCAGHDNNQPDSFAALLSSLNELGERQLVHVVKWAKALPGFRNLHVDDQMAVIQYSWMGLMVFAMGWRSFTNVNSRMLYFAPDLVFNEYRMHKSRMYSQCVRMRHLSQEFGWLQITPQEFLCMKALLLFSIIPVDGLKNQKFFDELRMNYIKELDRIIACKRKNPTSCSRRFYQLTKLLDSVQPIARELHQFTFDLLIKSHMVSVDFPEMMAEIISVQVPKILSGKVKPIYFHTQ

As for `C=CC(Cl)CCl` (stereo unspecified), the Potency result in test [1], in [2], in test [3], in test [4], in test [5] and in test [7] was “inactive” throughout. Further, the Potency result in [8], in [9], in [10], in test [11], in test [12] and in test [13] was “inactive” each time. Further, the Potency result in [14], in test [15], in test [16] and in test [17] was “inactive” throughout. The outcome in [6] and in [18] was inactive.

In the case of `Clc1ccccc1-c1nnc(-c2ccccc2Cl)nn1`, the Potency result in [1], in test [2], in test [3], in test [4], in test [5] and in test [7] was “inactive” each time. The Potency entry in test [19], in test [8], in test [9], in [10], in test [11] and in [12] was “inactive” throughout. The Potency result in test [13], in [14], in [15], in test [16], in test [20] and in test [17] was “inactive” throughout.

`S=c1[nH]c2ccccc2[nH]1`: the Potency entry in test [1], in [2], in test [3], in test [4], in test [5] and in test [7] was “inactive” throughout. Moreover, the Potency result in test [8], in test [9], in test [10], in test [11], in [14] and in test [16] was “inactive” throughout. In addition, the Potency result in [20] and in test [17] was “inactive” each time. Besides, the result in [6] and in test [18] was inactive. The Potency in test [12] was 30.7 µM (active); in [13], 24.4 µM (active).

For `CC(C)COC(=O)c1ccccc1C(=O)OCC(C)C`, the Potency result in test [1], in test [2], in test [3], in test [4], in [5] and in [7] was “inactive” each time. The Potency entry in [19], in test [8], in test [9], in [10], in [11] and in test [12] was “inactive” each time. Further, the Potency result in [13], in [14], in [15], in test [16] and in test [17] was “inactive” in each case.

As for `ClCc1ccccn1`, the Potency entry in [1], in test [2], in test [3], in test [4], in test [5] and in test [7] was “inactive” throughout. The Potency entry in test [19], in test [8], in test [9], in [10], in [11] and in test [12] was “inactive” throughout. The Potency entry in [13], in [14], in [15], in test [16], in test [20] and in [17] was “inactive” throughout.

As for `N#Cc1cccnc1`, the Potency result in test [1], in test [2], in test [3], in test [4], in test [5] and in [7] was “inactive” each time. Further, the Potency result in [19], in test [8], in [9], in test [10], in [11] and in test [12] was “inactive” each time. Also, the Potency result in [13], in [14], in test [15], in test [16], in test [20] and in test [17] was “inactive” each time.

Consider `O=NN1CCOCC1`, for which the Potency result in test [1], in [2], in [3], in [4], in test [5] and in test [7] was “inactive” throughout. For the same compound, the Potency result in test [19], in [8], in [9], in test [10], in [11] and in test [12] was “inactive” throughout. The Potency result in test [13], in [14], in test [15], in [16], in [20] and in test [17] was “inactive” each time. Besides, in [18], the compound was classed as inactive.
